“And” between values parts separate entries of the source, which are not always exact repeats. Identical values can stand only once. Records with an inconclusive call do not appear. The source made the active and inactive calls. Unless noted, cut-off not given; nearly all actives show AC50 up to about 26 µM.
Experiments:
[1] = viability loss in pontine glioma line – cell-based, SU-DIPG-XVII, MIPE5.0, CellTiter-Glo, qHTS, dose response (AID 1347060); details: CellTiter-Glo ATP luminescence;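 on AC50: cells exposed to compound for 48 hours before viability readout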
[2] = viability loss in pontine glioma line – cell-based, SU-DIPG-XIII, MIPE4.0, CellTiter-Glo, qHTS, dose response (AID 1347061; cut-off not given, nearly all actives have AC50 up to about 37 µM;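 further: cells exposed to compound for 48 hours before readout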); details: CellTiter-Glo ATP luminescence
[3] = viability loss in pontine glioma line – cell-based, SU-DIPG-IV, MIPE4.0, CellTiter-Glo, qHTS, dose response (AID 1347063; cut-off not given, nearly all actives have AC50 up to about 30 µM;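 further: compound exposure lasted 48 hours before the viability readout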); details: CellTiter-Glo ATP luminescence
[4] = viability loss in pontine glioma line – cell-based, SU-DIPG-XIII, MIPE5.0, CellTiter-Glo, qHTS, dose response (AID 1347064; cut-off not given, nearly all actives have AC50 up to about 23 µM;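 on AC50: cells exposed to compound for 48 hours before the viability read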); details: CellTiter-Glo ATP luminescence
[5] = viability loss in pontine glioma line – cell-based, SU-DIPG-XXV, MIPE5.0, CellTiter-Glo, qHTS, dose response (AID 1347065); details: CellTiter-Glo ATP luminescence;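 further: cells exposed to compound for 48 hours before ATP readout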
[6] = JHH-DIPG-1 glioma cell viability, MIPE5.0 library, CellTiter-Glo luminescence, qHTS (AID 1347067); details: JHH-DIPG-1 glioma viability, CellTiter-Glo ATP luminescence;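 further: cells exposed to compound for 48 hours before readout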
[7] = growth inhibition of DIPG cells – cell-based, MIPE5.0 library, qHTS (AID 1347068; cut-off not given, nearly all actives have IC50 up to about 30 µM;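 on IC50: cells exposed to compound for 48 hours before viability readout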); details: SU-DIPG-XXV viability
[8] = viability loss with induced miR-34 in A549 – imaging, A549 dox-inducible miR-34, nuclei and caspase counts, primary screen (AID 1347080;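 active means compounds whose cell count with miR-34 switched on is under 0.7 times the count with it off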); details: A549 miR-34 inducible, Hoechst nuclei count, 48 h
[9] = compounds altering HSF1 focus formation in cells – imaging, Selleck Cancer Library (AID 1347162; in the data active means plate-normalised HSF1 focus index below about 0.46); details: human cells, HSF1 nuclear foci imaging, at 10 µM; SSMD: measured here: HSF1 foci SSMD mean; cell count: measured here: cell number; plate-normalised HSF1 focus index: stronger effect = lower value
[10] = MELAS cybrid and Rieske KO viability enhancers – cell-based, MELAS cybrids, Rieske KO mouse fibroblasts, CellTiter-Glo, primary screen (AID 1508586;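 active means mean z-score across replicates of 1.96 or higher in either the MELAS or the Rieske mutant cell line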;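 further: z relative to plate mean and SD of compound and empty wells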); details: low glucose
[11] = growth inhibition of DIPG cells – cell-based, MIPE4.0 library, CellTiter-Glo luminescence, qHTS (AID 1347066; cut-off not given, nearly all actives have AC50 up to about 30 µM;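 further: cells exposed to compound for 48 hours before readout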); details: SU-DIPG-VI viability, CellTiter-Glo ATP luminescence
[12] = viability loss in pontine glioma line – cell-based, JHH-DIPG-1, MIPE4.0, CellTiter-Glo, qHTS, dose response (AID 1347062; cut-off not given, nearly all actives have AC50 up to about 27 µM;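 on AC50: cells exposed to compound for two days before readout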); details: JHH-DIPG-1 viability, CellTiter-Glo ATP luminescence
[13] = stronger effect = lower value, cell number ratio, induced over uninduced
[14] = measured here: relative caspase fold change +Dox/-Dox
[15] = measured here: total cells with miR-34 induction, stronger effect = lower value
[16] = measured here: total cells without miR-34 induction
[17] = MELAS cybrid survival, CellTiter-Glo 48 h, stronger effect = higher value
[18] = Rieske KO mouse fibroblast survival, CellTiter-Glo 72 h

Cc1cc(Nc2cc(N3CCN(C)CC3)nc(Sc3ccc(NC(=O)C4CC4)cc3)n2)n[nH]1
1580: cell count [8, 16]
active: AC50 [1] 2.95 µM | AC50 [2] 18.7 µM | AC50 [3] 2.96 µM | AC50 [4] 6.61 µM | AC50 [5] 0.332 µM | AC50 [6] 10.5 µM | IC50 [7] 8.33 µM | z-score [10, 17] 2.79
1560: cell count [8, 15]
6720: cell count [9]
1.15: z-score [10, 18]
inactive: fold change [8, 13] 0.993 | plate-normalised HSF1 focus index [9] 0.958
-0.956: SSMD [9]
0.793: fold change [8, 14]

CCOC(=O)[C@@H](N)Cc1ccc(-c2cc(O[C@H](c3ccc(Cl)cc3-n3ccc(C)n3)C(F)(F)F)nc(N)n2)cc1
inactive: outcome [2]
active: AC50 [1] 11.8 µM | AC50 [3] 26.4 µM | AC50 [4] 20.9 µM | AC50 [5] 13.2 µM | AC50 [11] 16.6 µM | AC50 [6] 13.2 µM

CCN(C(=O)c1c(O)c2c(Cl)cccc2n(C)c1=O)c1ccccc1
active: AC50 [1] 8.33 µM | AC50 [12] 14.8 µM
8690: cell count [8, 15]
9820: cell count [8, 16]
inactive: outcome [2] | outcome [4] | outcome [11] | fold change [8, 13] 0.884 | z-score [10, 17] -0.321
0.907: fold change [8, 14]
0.483: z-score [10, 18]

Cc1cc(Nc2nc(N[C@@H](C)c3ccc(F)cc3)c(C#N)cc2F)n[nH]1
active: AC50 [1] 0.934 µM | AC50 [2] 20.9 µM | AC50 [3] 5.9 µM | AC50 [4] 4.68 µM | AC50 [5] 1.32 µM | AC50 [11] 23.5 µM | AC50 [6] 5.9 µM | IC50 [7] 5.25 µM

Cc1ccc2c(c1)C(=O)[C@]1(O)CCN(c3ccccc3)C1=N2
active: AC50 [1] 14.8 µM
-2.56: z-score [10, 18]
6020 and 6690: cell count [8, 15]
6450 and 7900: cell count [8, 16]
inactive: outcome [2] | outcome [12] | outcome [11] | outcome [6] | outcome [7] | fold change [8, 13] 0.934 and 0.847 | z-score [10, 17] -0.292
0.749 and 0.315: fold change [8, 14]

CC1(C)S[C@H]2[C@H](NC(=O)[C@@H](N)c3ccc(O)cc3)C(=O)N2[C@H]1C(=O)O
inactive: outcome [1] | outcome [5] | outcome [11] | outcome [6] | outcome [7]
active: AC50 [2] 23.5 µM | AC50 [12] 1.32 µM

CC[C@H](NC(=O)[C@H](C)NC)C(=O)N1C[C@@H](O)C[C@H]1Cc1c(-c2[nH]c3cc(F)ccc3c2C[C@@H]2C[C@H](O)CN2C(=O)[C@H](CC)NC(=O)[C@H](C)NC)[nH]c2cc(F)ccc12
active: AC50 [3] 0.0662 µM
inactive: outcome [1] | outcome [2] | outcome [4] | outcome [5] | outcome [11] | outcome [6] | outcome [7]

CN(C)c1ccc(C2Nc3ccc4ccccc4c3C3=C2C(=O)CC(C)(C)C3)cc1Br (configuration not stated)
inactive: outcome [1] | outcome [2] | outcome [12] | outcome [11] | outcome [6]

c1cc(-c2sc(-c3ccncc3)c(-c3ccncc3)c2-c2ccncc2)ccn1
inactive: outcome [1] | outcome [2] | outcome [12] | outcome [5] | outcome [11] | outcome [6] | outcome [7]

CC(=O)Nc1ccc([C@H](C)C(=O)Nc2ncc(C(C)C)s2)cc1
active: AC50 [1] 0.934 µM | AC50 [2] 4.69 µM | AC50 [3] 2.64 µM | AC50 [4] 2.95 µM | AC50 [5] 1.86 µM | AC50 [6] 3.32 µM | IC50 [7] 2.95 µM

Nc1ccc(C(=O)c2cc3c(ccc4ccccc43)[nH]2)cc1
active: AC50 [1] 3.82 µM | AC50 [2] 23.5 µM | AC50 [12] 8.33 µM | AC50 [5] 2.15 µM | AC50 [6] 5.39 µM

CCn1c(-c2nonc2N)nc2cncc(CNC3CCNCC3)c21
inactive: outcome [1] | outcome [2] | outcome [12] | outcome [11] | outcome [6] | outcome [7]

Cc1c(CN2CCN(S(C)(=O)=O)CC2)sc2c(N3CCOCC3)nc(-c3cnc(N)nc3)nc12
active: AC50 [1] 0.661 µM | AC50 [2] 0.332 µM | AC50 [3] 0.0235 µM | AC50 [4] 0.525 µM | AC50 [5] 0.166 µM | AC50 [11] 0.526 µM | AC50 [6] 1.05 µM

O=c1c(O)c(-c2cc(O)c(O)c(O)c2)oc2cc(O)cc(O)c12
inactive: outcome [1] | outcome [2] | outcome [12] | outcome [5] | outcome [11] | outcome [6] | fold change [8, 13] 1.07 and 0.861 and 0.936 | z-score [10, 17] -0.358
8570 and 8710 and 9810: cell count [8, 15]
0.188: z-score [10, 18]
8020 and 10100 and 10500: cell count [8, 16]
0.806 and 1.45 and 0.825: fold change [8, 14]

C=C1CCC2[C@](C)(CO)C(O)CC[C@]2(C)C1C/C=C1/C(=O)OCC1O (some centres not stated)
inactive: outcome [2] | outcome [3] | outcome [11]
active: AC50 [1] 16.6 µM | AC50 [4] 16.6 µM | AC50 [5] 13.2 µM | AC50 [6] 13.2 µM

C[C@@]1(C(=O)Nc2ccc(F)nc2)CCCN1c1nc(Nc2cc(C3CC3)[nH]n2)c2cccn2n1
active: AC50 [1] 0.263 µM | AC50 [2] 7.43 µM | AC50 [3] 0.0833 µM | AC50 [4] 0.0209 µM | AC50 [5] 0.0132 µM | AC50 [6] 0.186 µM | IC50 [7] 0.0742 µM

CC1CCC(C(=O)N(c2cc(C#CC(C)(C)C)sc2C(=O)O)C2CCC(O)CC2)CC1 (configuration not stated)
-0.0881: z-score [10, 18]
inactive: outcome [2] | outcome [12] | fold change [8, 13] 0.937 | z-score [10, 17] 0.177
active: AC50 [1] 26.3 µM | AC50 [6] 23.5 µM
7690: cell count [8, 15]
0.832: fold change [8, 14]
8210: cell count [8, 16]

— PubChem BioAssay
